Reference: PubChem BioAssay AID1159580 (chemical genetic matrix, 2015)
Values joined by “and” are separate entries in the source; they are usually repeats but may differ in a detail not shown here. Identical values can stand only once. In all, about 5,500 compounds went through this assay and about 2,000 (36%) were called active. Another 18% or so got no clear call; they are omitted. Rule as the data show it: active = normalized growth mostly below about 0.91 (no sharp cut-off); inconclusive = no clear call, values can overlap the other calls; inactive = mostly above about 0.92. This is one part of the list.

Experiment: chemical genetic growth profiling, strain panel (AID 1159580);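 also: tested at 20 µM; growth read once vehicle control cultures reached saturation at 30 °C; 1 = growth at the plate median or of vehicle wells; lower values mean less growth of the strain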
Details: S. cerevisiae deletion strains, growth OD

Measured: normalized growth

COc1ccc2c(c1)[C@]13CCCC[C@H]1[C@H](C2)N(C)CC3
inactive: locus YAL021C, strain ccr4, stronger effect = lower value 0.94 | locus YAL026C, strain drs2, stronger effect = lower value 1 | locus YAL030W, strain snc1, stronger effect = lower value 0.971 | locus YBL061C, strain skt5, stronger effect = lower value 0.981 | locus YBR009C, strain hhf1, stronger effect = lower value 0.988 | locus YBR021W, strain FUR4, stronger effect = lower value 1.01 | locus YBR023C, strain chs3, stronger effect = lower value 0.99 | locus YBR171W, strain sec66, stronger effect = lower value 0.933 | locus YBR229C, strain ROT2, stronger effect = lower value 1.01 | locus YBR231C, strain swc5, stronger effect = lower value 0.937 | locus YBR279W, strain paf1, stronger effect = lower value 0.998 | locus YCL011C, strain gbp2, stronger effect = lower value 0.991 | locus YCL016C, strain dcc1, stronger effect = lower value 1.03 | locus YCL029C, strain bik1, stronger effect = lower value 0.988 | locus YCL061C, strain MRC1, stronger effect = lower value 0.968 | locus YCL069W, strain vba3, stronger effect = lower value 0.995 | locus YCR088W, strain abp1, stronger effect = lower value 0.952 | locus YDL005C, strain med2, stronger effect = lower value 0.97 | locus YDL035C, strain GPR1, stronger effect = lower value 1.04 | locus YDL040C, strain nat1, stronger effect = lower value 0.962 | locus YDL074C, strain BRE1, stronger effect = lower value 0.993 | locus YDL101C, strain DUN1, stronger effect = lower value 1 | locus YDL134C, strain PPH21, stronger effect = lower value 1.03 | locus YDL185W, strain tfp1, stronger effect = lower value 0.989 | locus YDL192W, strain arf1, stronger effect = lower value 0.995 | locus YDR001C, strain nth1, stronger effect = lower value 0.951 | locus YDR069C, strain doa4, stronger effect = lower value 0.943 | locus YDR101C, strain arx1, stronger effect = lower value 0.999 | locus YDR137W, strain rgp1, stronger effect = lower value 0.999 | locus YDR150W, strain NUM1, stronger effect = lower value 1.01 | locus YDR159W, strain sac3, stronger effect = lower value 0.955 | locus YDR162C, strain NBP2, stronger effect = lower value 1.01 | locus YDR195W, strain ref2 0.926 | locus YDR297W, strain sur2, stronger effect = lower value 0.98 | locus YDR318W, strain mcm21, stronger effect = lower value 0.988 | locus YDR334W, strain swr1, stronger effect = lower value 0.909 | locus YDR335W, strain msn5, stronger effect = lower value 0.949 | locus YDR388W, stronger effect = lower value 0.993 | locus YDR392W, strain spt3, stronger effect = lower value 1.03 | locus YDR502C, strain sam2, stronger effect = lower value 0.992 | locus YEL003W, strain gim4, stronger effect = lower value 0.966 | locus YEL037C, strain rad23, stronger effect = lower value 0.975 | locus YEL061C, strain CIN8 (second series), stronger effect = lower value 0.96 | locus YEL061C, strain CIN8, stronger effect = lower value 1.01 | locus YER015W, strain faa2, stronger effect = lower value 0.961 | locus YER016W, strain bim1, stronger effect = lower value 1 | locus YER110C, stronger effect = lower value 0.996 | locus YER111C, strain swi4, stronger effect = lower value 0.978 | locus YER155C, strain BEM2 (second series), stronger effect = lower value 0.886 | locus YER155C, strain BEM2, stronger effect = lower value 1 | locus YER167W, strain BCK2, stronger effect = lower value 1.01 | locus YFR010W, strain ubp6, stronger effect = lower value 0.95 | locus YGL078C, strain dbp3, stronger effect = lower value 0.993 | locus YGL086W, strain mad1, stronger effect = lower value 0.993 | locus YGL167C, strain pmr1, stronger effect = lower value 0.946 | locus YGL173C, strain kem1, stronger effect = lower value 1 | locus YGL227W, strain vid30, stronger effect = lower value 0.965 | locus YGL240W, strain doc1, stronger effect = lower value 0.948 | locus YGL248W, strain PDE1, stronger effect = lower value 0.995 | locus YGL253W, strain hxk2, stronger effect = lower value 0.998 | locus YGR078C, strain PAC10, stronger effect = lower value 0.996 | locus YGR135W, strain pre9, stronger effect = lower value 0.964 | locus YGR229C, strain SMI1, stronger effect = lower value 1.02 | locus YGR252W, strain gcn5, stronger effect = lower value 0.973 | locus YHR013C, strain ard1, stronger effect = lower value 0.991 | locus YHR027C, strain rpn1, stronger effect = lower value 0.985 | locus YHR030C, strain SLT2, stronger effect = lower value 1.01 and 1.03 | locus YHR079C, strain IRE1 (second series), stronger effect = lower value 0.984 | locus YHR079C, strain IRE1, stronger effect = lower value 1.03 | locus YHR094C, strain hxt1, stronger effect = lower value 0.987 | locus YHR129C, strain ARP1, stronger effect = lower value 1.01 | locus YHR142W, strain chs7, stronger effect = lower value 0.987 | locus YHR200W, strain rpn10, stronger effect = lower value 0.996 | locus YIL066C, strain RNR3, stronger effect = lower value 1.01 | locus YIL073C, strain SPO22, stronger effect = lower value 0.976 | locus YIL125W, strain kgd1, stronger effect = lower value 0.987 | locus YIR030C, strain dcg1, stronger effect = lower value 0.999 | locus YJL092W, strain hpr5, stronger effect = lower value 0.962 | locus YJL095W, strain BCK1 (second series), stronger effect = lower value 0.978 | locus YJL095W, strain BCK1, stronger effect = lower value 0.966 and 1.04 | locus YJL115W, strain asf1, stronger effect = lower value 0.95 | locus YJL129C, strain trk1, stronger effect = lower value 0.932 | locus YJL134W, strain LCB3, stronger effect = lower value 0.999 | locus YJL154C, strain vps35, stronger effect = lower value 0.954 | locus YJL164C, strain tpk1, stronger effect = lower value 1.02 | locus YJL166W, strain qcr8, stronger effect = lower value 0.929 | locus YJL168C, strain set2, stronger effect = lower value 0.99 | locus YJL187C, strain SWE1 (second series), stronger effect = lower value 0.994 | locus YJR043C, strain POL32, stronger effect = lower value 1.04 | locus YJR066W, strain TOR1, stronger effect = lower value 0.984 | locus YJR075W, strain HOC1, stronger effect = lower value 0.983 | locus YKL009W, strain mrt4, stronger effect = lower value 0.99 | locus YKL068W, stronger effect = lower value 0.993 | locus YKL085W, strain MDH1 (second series), stronger effect = lower value 0.984 | locus YKL085W, strain MDH1, stronger effect = lower value 0.984 | locus YKL160W, strain elf1, stronger effect = lower value 0.97 | locus YKR001C, strain vps1, stronger effect = lower value 0.997 | locus YKR026C, strain gcn3, stronger effect = lower value 0.966 | locus YKR091W, strain srl3, stronger effect = lower value 0.966 | locus YLL001W, strain dnm1, stronger effect = lower value 0.926 | locus YLL026W, stronger effect = lower value 0.986 | locus YLL041C, strain sdh2, stronger effect = lower value 0.97 | locus YLR027C, strain aat2, stronger effect = lower value 0.966 | locus YLR039C, strain RIC1, stronger effect = lower value 1.1 | locus YLR058C, strain SHM2, stronger effect = lower value 0.996 | locus YLR102C, strain apc9, stronger effect = lower value 0.976 | locus YLR113W, strain HOG1, stronger effect = lower value 1.05 | locus YLR221C, strain rsa3, stronger effect = lower value 1.01 | locus YLR258W, strain gsy2, stronger effect = lower value 0.997 | locus YLR262C, strain YPT6 (second series), stronger effect = lower value 0.954 | locus YLR262C, strain YPT6, stronger effect = lower value 1.08 | locus YLR268W, strain sec22, stronger effect = lower value 0.988 | locus YLR320W, strain mms22, stronger effect = lower value 1 | locus YLR330W, strain CHS5, stronger effect = lower value 1.01 | locus YLR342W, strain FKS1 (second series), stronger effect = lower value 0.997 | locus YLR342W, strain FKS1, stronger effect = lower value 0.946 | locus YLR357W, strain rsc2, stronger effect = lower value 0.958 | locus YLR370C, strain arc18, stronger effect = lower value 0.989 | locus YLR371W, strain rom2, stronger effect = lower value 0.993 | locus YLR384C, strain iki3, stronger effect = lower value 0.956 | locus YLR418C, strain cdc73, stronger effect = lower value 0.957 | locus YML016C, strain PPZ1, stronger effect = lower value 1.01 | locus YML032C, strain rad52, stronger effect = lower value 0.997 | locus YML120C, strain ndi1, stronger effect = lower value 0.973 | locus YML124C, strain tub3, stronger effect = lower value 0.997 | locus YMR058W, strain fet3, stronger effect = lower value 0.974 | locus YMR078C, strain ctf18, stronger effect = lower value 0.982 | locus YMR125W, strain sto1, stronger effect = lower value 0.917 | locus YMR129W, stronger effect = lower value 0.985 | locus YMR205C, strain PFK2, stronger effect = lower value 0.953 | locus YMR223W, strain ubp8, stronger effect = lower value 0.965 | locus YMR231W, strain pep5, stronger effect = lower value 0.965 | locus YMR307W, strain GAS1, stronger effect = lower value 1.09 | locus YNL067W, strain RPL9B, stronger effect = lower value 0.99 | locus YNL071W, strain lat1, stronger effect = lower value 0.982 | locus YNL153C, strain GIM3, stronger effect = lower value 0.981 | locus YNL183C, strain NPR1, stronger effect = lower value 0.997 | locus YNL209W, strain ssb2, stronger effect = lower value 0.99 | locus YNL233W, strain BNI4, stronger effect = lower value 0.982 | locus YNL248C, strain rpa49, stronger effect = lower value 0.987 | locus YNL250W, strain rad50, stronger effect = lower value 1.01 | locus YNL271C, strain bni1, stronger effect = lower value 0.994 | locus YNL298W, strain CLA4, stronger effect = lower value 0.991 | locus YNL307C, strain MCK1, stronger effect = lower value 0.979 | locus YNL322C, strain KRE1 (second series), stronger effect = lower value 0.93 | locus YNR049C, strain mso1, stronger effect = lower value 0.976 | locus YNR052C, strain pop2, stronger effect = lower value 0.992 | locus YOL012C, strain htz1 0.734 | locus YOL147C, strain pex11, stronger effect = lower value 0.989 | locus YOR001W, strain rrp6, stronger effect = lower value 0.953 | locus YOR061W, strain CKA2, stronger effect = lower value 1.02 | locus YOR069W, strain VPS5, stronger effect = lower value 1.01 | locus YOR070C, strain gyp1, stronger effect = lower value 0.987 | locus YOR080W, strain dia2, stronger effect = lower value 0.945 | locus YOR083W, strain WHI5, stronger effect = lower value 0.947 | locus YOR106W, strain vam3, stronger effect = lower value 0.939 | locus YOR136W, strain idh2, stronger effect = lower value 0.99 | locus YOR144C, strain elg1, stronger effect = lower value 0.99 | locus YOR184W, strain ser1, stronger effect = lower value 0.99 | locus YOR231W, strain MKK1, stronger effect = lower value 1.04 | locus YOR265W, strain rbl2, stronger effect = lower value 0.967 | locus YOR270C, strain vph1, stronger effect = lower value 0.966 | locus YOR290C, strain snf2, stronger effect = lower value 1.01 | locus YOR316C, strain cot1, stronger effect = lower value 0.991 | locus YPL051W, strain arl3, stronger effect = lower value 0.985 | locus YPL078C, strain atp4, stronger effect = lower value 0.933 | locus YPL106C, strain sse1, stronger effect = lower value 0.944 | locus YPL240C, strain hsp82, stronger effect = lower value 0.967 | locus YPL256C, strain CLN2, stronger effect = lower value 1.03 | locus YPR119W, strain clb2, stronger effect = lower value 0.981 | locus YPR141C, strain kar3, stronger effect = lower value 0.98 | locus YPR163C, strain tif3, stronger effect = lower value 1 | locus YPR167C, strain met16, stronger effect = lower value 0.987 | strain wtn01, stronger effect = lower value 0.986
